This note sets out measurements from article PMC7862700, “An all-to-all approach to the identification of sequence-specific readers for epigenetic DNA modifications on cytosine”.

What all share (assay): DAPPL (digital affinity profiling via proximity ligation, sequencing); 10 mM Tris-HCl pH 7.5, 50 mM NaCl, 1 mM DTT, 4% glycerol, room temperature, 30 min; GST-TFs on glutathione beads, 16-mer random dsDNA library, 0.1% formaldehyde crosslink after washing; high values mean tight binding
What all share (settings): protein: recombinant; tags: N-terminal GST; dsDNA, one strand shown

For one assay, the target named is T1, FLI1 (Homo sapiens, UniProt Q01543 1-452).
T1 sequence: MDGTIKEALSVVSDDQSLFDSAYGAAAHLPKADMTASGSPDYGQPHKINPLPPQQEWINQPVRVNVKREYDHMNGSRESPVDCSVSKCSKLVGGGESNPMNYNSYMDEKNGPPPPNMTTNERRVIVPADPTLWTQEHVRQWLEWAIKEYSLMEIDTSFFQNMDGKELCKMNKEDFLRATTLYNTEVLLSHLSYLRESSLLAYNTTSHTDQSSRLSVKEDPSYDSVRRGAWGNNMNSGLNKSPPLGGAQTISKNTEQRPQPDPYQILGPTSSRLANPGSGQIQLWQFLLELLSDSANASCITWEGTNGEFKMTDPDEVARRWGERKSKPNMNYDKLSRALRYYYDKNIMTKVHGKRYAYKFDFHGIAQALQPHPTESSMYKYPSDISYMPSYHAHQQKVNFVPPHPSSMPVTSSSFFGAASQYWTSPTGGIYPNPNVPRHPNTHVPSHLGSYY
The essentials: (§1)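 Each value of binding signal is a hexamer's read frequency for a factor divided by the same hexamer's frequency in the tag-only sample. Barcoded, bead-captured GST fusions of human transcription factors made in yeast were pooled with that sample and incubated with 200 nmole of a random double-stranded 16-mer DNA library in Tris/NaCl/DTT/glycerol buffer at room temperature for 30 min. Washing, 0.1% formaldehyde crosslinking, proximity ligation, PCR and Illumina NextSeq500 sequencing followed.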

Another assay concerns the target T2, ELK1 (Homo sapiens, UniProt P19419 1-428).
T2 sequence: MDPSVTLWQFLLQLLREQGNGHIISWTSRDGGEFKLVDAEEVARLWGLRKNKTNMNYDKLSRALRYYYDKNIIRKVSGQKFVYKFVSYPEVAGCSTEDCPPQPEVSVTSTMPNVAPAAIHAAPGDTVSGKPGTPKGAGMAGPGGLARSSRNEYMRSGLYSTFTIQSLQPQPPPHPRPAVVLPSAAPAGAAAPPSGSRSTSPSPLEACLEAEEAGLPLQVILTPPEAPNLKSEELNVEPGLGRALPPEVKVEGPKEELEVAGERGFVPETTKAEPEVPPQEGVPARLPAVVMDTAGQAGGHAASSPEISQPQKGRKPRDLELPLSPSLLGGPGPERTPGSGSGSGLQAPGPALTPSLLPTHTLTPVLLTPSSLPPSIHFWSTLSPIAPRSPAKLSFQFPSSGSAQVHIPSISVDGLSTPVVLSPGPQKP
The essentials: as §1

A further assay deals with T3, GABPA (Homo sapiens, UniProt Q06546 1-454).
T3 sequence: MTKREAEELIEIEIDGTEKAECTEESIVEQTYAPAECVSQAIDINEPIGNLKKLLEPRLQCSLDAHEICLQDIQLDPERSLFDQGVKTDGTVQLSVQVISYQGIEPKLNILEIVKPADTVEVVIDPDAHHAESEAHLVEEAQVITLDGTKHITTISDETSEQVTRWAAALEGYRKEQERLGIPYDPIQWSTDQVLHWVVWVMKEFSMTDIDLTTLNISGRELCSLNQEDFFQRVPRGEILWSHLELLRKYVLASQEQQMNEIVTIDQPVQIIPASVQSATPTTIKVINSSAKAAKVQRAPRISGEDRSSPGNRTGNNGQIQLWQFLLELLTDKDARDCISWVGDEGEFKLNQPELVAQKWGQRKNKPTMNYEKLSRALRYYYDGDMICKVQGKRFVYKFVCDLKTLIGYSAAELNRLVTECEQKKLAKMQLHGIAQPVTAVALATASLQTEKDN
The essentials: as §1

The target of a further assay is T4, ERG (Homo sapiens, UniProt P11308 1-479).
T4 sequence: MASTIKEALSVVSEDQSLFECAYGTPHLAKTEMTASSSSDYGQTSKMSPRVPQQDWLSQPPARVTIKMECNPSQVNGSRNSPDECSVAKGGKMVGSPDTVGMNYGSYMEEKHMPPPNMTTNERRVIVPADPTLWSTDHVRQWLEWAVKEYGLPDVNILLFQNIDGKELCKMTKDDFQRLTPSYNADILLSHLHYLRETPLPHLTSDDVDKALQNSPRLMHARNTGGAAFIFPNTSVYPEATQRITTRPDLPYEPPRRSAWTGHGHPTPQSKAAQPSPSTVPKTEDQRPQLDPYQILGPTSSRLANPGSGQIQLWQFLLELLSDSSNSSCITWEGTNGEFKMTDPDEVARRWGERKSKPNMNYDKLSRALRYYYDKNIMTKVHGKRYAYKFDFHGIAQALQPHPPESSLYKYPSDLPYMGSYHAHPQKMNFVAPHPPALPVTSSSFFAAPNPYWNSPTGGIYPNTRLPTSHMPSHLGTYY
Put shortly: as §1

The next assay deals with ELF1 (Homo sapiens, UniProt P32519 1-619). Put shortly: as §1
In the next assay the target is T5, EHF (Homo sapiens, UniProt Q9NZC4 1-300).
T5 sequence: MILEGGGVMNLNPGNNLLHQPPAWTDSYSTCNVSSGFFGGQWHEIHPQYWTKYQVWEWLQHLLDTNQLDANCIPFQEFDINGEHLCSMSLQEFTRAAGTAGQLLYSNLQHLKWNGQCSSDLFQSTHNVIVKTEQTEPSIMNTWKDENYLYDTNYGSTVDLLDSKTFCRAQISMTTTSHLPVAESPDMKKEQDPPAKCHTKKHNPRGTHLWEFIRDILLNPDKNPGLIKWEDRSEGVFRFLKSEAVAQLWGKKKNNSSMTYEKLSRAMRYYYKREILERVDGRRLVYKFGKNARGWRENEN
Put shortly: as §1

The next assay deals with SPI1 (Homo sapiens, UniProt P17947 1-270). Put shortly: as §1
A further assay deals with SPIB (Homo sapiens, UniProt Q01892 1-262). The essentials:
as §1

A further assay concerns the target T6, ELK3 (Homo sapiens, UniProt P41970 1-407).
T6 sequence: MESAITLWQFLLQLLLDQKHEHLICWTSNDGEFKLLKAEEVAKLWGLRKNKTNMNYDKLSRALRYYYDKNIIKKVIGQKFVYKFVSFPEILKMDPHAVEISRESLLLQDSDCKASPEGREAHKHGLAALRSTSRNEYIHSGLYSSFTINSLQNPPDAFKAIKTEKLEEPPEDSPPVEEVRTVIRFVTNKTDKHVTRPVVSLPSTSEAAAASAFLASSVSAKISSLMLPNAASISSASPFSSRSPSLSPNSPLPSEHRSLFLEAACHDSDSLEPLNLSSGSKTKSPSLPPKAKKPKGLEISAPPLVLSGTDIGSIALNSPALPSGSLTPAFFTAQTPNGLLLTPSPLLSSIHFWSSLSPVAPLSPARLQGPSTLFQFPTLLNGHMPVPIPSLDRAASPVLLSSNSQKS
Put shortly: as §1

The target of the next assay is T7, FEV (Homo sapiens, UniProt Q99581 1-238).
T7 sequence: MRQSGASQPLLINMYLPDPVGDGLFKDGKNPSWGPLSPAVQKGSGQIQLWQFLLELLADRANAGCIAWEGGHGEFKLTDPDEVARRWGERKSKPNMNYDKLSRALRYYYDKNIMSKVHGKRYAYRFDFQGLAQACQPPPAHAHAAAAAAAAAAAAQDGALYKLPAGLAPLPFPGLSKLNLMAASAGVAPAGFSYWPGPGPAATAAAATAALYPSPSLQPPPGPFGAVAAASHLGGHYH
The essentials:
as §1

Another assay has as its target ETV5 (Homo sapiens, UniProt P41161 1-510). The essentials:
as §1

In a further assay the target is T8, SPIC (Homo sapiens, UniProt Q8N5J4 1-248).
T8 sequence: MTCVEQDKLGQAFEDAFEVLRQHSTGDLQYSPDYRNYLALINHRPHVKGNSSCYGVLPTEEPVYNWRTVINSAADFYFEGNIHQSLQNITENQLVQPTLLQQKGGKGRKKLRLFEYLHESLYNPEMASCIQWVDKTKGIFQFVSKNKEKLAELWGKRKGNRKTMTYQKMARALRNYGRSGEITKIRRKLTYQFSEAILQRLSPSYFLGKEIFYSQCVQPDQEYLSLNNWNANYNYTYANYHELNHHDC
Put shortly: as §1

Another assay addresses ELF4 (Homo sapiens, UniProt Q99607 1-663). The essentials:
as §1

The target of a further assay is T9, ELK4 (Homo sapiens, UniProt P28324-2 1-405).
T9 sequence: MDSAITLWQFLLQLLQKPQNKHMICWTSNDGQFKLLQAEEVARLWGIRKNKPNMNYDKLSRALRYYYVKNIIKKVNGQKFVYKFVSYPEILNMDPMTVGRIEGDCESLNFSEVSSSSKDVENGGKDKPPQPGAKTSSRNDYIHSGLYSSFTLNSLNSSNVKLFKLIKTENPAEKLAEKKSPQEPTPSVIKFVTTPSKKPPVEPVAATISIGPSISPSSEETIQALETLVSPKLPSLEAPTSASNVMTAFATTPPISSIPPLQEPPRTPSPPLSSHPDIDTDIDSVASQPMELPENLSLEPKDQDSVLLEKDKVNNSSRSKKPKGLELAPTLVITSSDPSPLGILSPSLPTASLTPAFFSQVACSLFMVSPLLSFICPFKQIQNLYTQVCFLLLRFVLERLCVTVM
Put shortly:
as §1

The next assay addresses T10, ETV2 (Homo sapiens, UniProt O00321 1-342).
T10 sequence: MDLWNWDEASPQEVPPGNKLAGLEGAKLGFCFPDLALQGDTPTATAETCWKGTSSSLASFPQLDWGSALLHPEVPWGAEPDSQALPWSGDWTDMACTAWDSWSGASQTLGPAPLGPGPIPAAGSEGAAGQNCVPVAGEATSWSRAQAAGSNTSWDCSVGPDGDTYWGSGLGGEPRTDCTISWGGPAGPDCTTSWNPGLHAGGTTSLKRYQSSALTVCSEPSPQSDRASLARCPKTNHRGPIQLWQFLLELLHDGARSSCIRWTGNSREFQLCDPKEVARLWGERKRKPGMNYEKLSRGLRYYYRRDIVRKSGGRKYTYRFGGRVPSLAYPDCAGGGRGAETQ
Put shortly:
as §1

The target of the next assay is T11, ELF3 (Homo sapiens, UniProt P78545 1-371).
T11 sequence: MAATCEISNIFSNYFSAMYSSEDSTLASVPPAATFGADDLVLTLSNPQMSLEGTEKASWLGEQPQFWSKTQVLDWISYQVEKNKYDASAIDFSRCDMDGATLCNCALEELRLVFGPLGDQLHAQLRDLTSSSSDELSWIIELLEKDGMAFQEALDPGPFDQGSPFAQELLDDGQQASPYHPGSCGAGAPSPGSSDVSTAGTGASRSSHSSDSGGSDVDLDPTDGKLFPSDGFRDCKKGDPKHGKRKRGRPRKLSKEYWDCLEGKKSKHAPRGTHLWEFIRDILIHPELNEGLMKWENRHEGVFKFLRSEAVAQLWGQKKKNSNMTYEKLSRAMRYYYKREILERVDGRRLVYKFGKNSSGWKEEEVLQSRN
Put shortly: as §1

Another assay addresses ETV1 (Homo sapiens, UniProt P50549 1-477). Put shortly: as §1

Sequence of ETV1 (P50549 whole entry): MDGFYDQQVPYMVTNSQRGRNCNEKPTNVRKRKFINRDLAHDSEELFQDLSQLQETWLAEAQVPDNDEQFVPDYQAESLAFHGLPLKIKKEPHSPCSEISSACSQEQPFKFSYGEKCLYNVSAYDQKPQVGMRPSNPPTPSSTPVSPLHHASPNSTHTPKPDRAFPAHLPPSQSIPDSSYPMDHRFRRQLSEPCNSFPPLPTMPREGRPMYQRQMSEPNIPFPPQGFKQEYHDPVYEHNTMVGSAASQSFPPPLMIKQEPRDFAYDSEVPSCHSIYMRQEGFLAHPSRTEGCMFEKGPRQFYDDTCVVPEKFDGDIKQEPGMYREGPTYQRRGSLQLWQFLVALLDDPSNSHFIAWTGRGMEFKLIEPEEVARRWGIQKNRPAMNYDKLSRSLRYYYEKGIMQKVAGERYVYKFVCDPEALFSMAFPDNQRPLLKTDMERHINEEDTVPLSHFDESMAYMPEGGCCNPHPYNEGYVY
Sequence of ELF4 (Q99607 whole entry): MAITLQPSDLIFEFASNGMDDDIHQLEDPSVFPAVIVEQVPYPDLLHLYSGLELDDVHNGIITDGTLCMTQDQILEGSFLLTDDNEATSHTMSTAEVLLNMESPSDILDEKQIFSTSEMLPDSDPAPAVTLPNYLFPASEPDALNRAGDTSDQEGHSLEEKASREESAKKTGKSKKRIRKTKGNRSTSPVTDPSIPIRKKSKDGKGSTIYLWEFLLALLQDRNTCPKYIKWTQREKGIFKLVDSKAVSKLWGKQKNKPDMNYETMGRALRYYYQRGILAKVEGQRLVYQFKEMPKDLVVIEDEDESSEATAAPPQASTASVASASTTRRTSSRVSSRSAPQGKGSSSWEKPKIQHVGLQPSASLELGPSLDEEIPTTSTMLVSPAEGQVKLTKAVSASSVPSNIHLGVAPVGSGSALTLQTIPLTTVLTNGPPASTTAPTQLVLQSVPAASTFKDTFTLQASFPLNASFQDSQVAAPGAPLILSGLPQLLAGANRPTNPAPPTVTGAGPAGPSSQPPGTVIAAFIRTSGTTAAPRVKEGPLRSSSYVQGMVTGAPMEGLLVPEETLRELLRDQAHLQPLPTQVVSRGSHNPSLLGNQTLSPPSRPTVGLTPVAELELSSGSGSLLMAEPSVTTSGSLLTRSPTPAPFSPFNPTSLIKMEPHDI
Sequence of ELF1 (P32519 whole entry): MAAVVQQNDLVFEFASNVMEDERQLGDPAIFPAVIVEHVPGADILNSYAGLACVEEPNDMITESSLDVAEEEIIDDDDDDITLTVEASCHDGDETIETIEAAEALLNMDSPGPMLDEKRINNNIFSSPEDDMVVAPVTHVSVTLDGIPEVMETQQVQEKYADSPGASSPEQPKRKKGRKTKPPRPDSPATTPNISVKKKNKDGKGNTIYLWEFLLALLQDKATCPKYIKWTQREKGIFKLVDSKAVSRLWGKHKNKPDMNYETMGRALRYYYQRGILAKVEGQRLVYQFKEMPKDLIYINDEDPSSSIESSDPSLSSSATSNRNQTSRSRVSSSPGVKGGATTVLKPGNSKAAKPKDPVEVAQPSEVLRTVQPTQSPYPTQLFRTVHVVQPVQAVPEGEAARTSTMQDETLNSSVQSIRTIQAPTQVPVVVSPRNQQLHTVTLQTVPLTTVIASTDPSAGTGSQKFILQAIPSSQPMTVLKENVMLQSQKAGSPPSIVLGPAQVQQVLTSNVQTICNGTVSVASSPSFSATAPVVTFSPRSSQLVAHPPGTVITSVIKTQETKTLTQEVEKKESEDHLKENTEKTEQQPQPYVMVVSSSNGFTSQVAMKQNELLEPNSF
Sequence of SPIB (Q01892 whole entry): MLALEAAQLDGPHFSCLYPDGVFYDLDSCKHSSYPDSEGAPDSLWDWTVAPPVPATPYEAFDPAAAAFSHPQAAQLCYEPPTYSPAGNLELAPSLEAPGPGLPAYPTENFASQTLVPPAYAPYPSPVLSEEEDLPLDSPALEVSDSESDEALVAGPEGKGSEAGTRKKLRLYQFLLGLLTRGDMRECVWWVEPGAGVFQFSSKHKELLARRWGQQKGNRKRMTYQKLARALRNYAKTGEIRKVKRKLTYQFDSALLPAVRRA
Sequence of ETV5 (P41161 whole entry): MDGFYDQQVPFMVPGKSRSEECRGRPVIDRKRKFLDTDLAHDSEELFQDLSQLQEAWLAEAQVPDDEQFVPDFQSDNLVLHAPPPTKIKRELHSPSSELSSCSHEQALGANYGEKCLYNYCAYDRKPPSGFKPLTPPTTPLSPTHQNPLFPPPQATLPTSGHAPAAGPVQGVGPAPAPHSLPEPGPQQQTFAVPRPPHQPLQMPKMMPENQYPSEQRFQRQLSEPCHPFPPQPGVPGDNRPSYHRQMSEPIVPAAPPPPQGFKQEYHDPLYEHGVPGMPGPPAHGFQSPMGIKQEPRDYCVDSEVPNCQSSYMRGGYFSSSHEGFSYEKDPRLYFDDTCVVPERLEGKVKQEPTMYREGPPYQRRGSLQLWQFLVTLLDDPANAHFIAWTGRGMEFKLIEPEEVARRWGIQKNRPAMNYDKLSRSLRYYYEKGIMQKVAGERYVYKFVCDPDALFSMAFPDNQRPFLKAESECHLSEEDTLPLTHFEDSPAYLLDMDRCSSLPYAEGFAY

For the sequence GGTTTG, the binding signal was 1.18 fold enrichment (6-mer frequency, TF over GST control) in the assay with FLI1; 1.15 fold enrichment (6-mer frequency, TF over GST control) in the assay with ELK1; 1.24 fold enrichment (6-mer frequency, TF over GST control) with GABPA; 1.13 fold enrichment (6-mer frequency, TF over GST control) in the assay with ERG; 1.19 fold enrichment (6-mer frequency, TF over GST control) in the assay with ELF1; 1.22 fold enrichment (6-mer frequency, TF over GST control) in the assay with EHF. Moreover, the binding signal with SPI1 was 1.06 fold enrichment (6-mer frequency, TF over GST control); with SPIB it was 1.01 fold enrichment (6-mer frequency, TF over GST control); with ELK3, 1.2 fold enrichment (6-mer frequency, TF over GST control); with FEV, 1.12 fold enrichment (6-mer frequency, TF over GST control); with ETV5, 1.02 fold enrichment (6-mer frequency, TF over GST control); in the assay with SPIC, 1.27 fold enrichment (6-mer frequency, TF over GST control). In addition, the binding signal with ELF4 was 1.12 fold enrichment (6-mer frequency, TF over GST control); in the assay with ELK4, 1.26 fold enrichment (6-mer frequency, TF over GST control); with ETV2, 1.05 fold enrichment (6-mer frequency, TF over GST control); in the assay with ELF3, 1.09 fold enrichment (6-mer frequency, TF over GST control); with ETV1, 1.14 fold enrichment (6-mer frequency, TF over GST control).
